Test results taken from the supplement of paper PMC7156485.

Test system: TDF
Assay: H1.0 immunofluorescence intensity relative to DMSO (% of DMSO); higher = stronger H1.0 induction, active = 120 or more
Settings: concentration: 10 µM; 24 h
In short: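 Compounds were applied at 10 µM for 24 h at 37 °C, in triplicate, to HCC1569 and TDF cells. The cells were then fixed and stained for H1.0, and nuclei were counterstained with DAPI. Nuclear H1.0 intensity or cell number is reported relative to the plate control as a percent, taking the median of replicates. Smoothing for positional effects was applied to HCC1569 values only.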
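Further: TDF is a line of transformed human dermal fibroblasts of mesenchymal origin.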

H1.0 immunofluorescence intensity, active:
CCCCCCCCCCCCCCCCCC(=O)NCC(COP(=O)([O-])OCC[N+](C)(C)C)OCC (racemic) [rac-2-Ethoxy-3-octadecanamido-1-propylphosphocholine] 183
COc1cc(OC)c(C=C2C(=O)Nc3ccccc32)c(OC)c1 145

H1.0 immunofluorescence intensity, inactive:
CC(C)NCC(O)COc1ccc(CC(N)=O)cc1 (centres undefined) [Atenolol] 94.7
NCCCC(=O)O 108
CN1CCN(c2c(F)cc3c(=O)c(C(=O)O)cn(CCF)c3c2F)CC1 [Fleroxacin] 102
COC(=O)C1=COC(C)C2CN3CCc4c([nH]c5ccccc45)C3CC12 (centres undefined) [Teterahydroalstonine] 98.8
NCC1OC(OC2C(N)CC(N)C(OC3OC(CO)C(O)C(N)C3O)C2O)C(O)C(O)C1O.O=S(=O)(O)O (centres undefined) [Kanamycin sulfate] 99.3
CC1(C)SC2C(NC(=O)C(N)c3ccc(O)cc3)C(=O)N2C1C(=O)O (centres undefined) [Amoxicillin] 105
Cc1ncc(Cl)cc1NCc1ccc(C(=O)N[C@@H](CC2CCCC2)C(=O)NC2CC2)s1 99.9
NCC1OC(OC2C(CO)OC(OC3C(O)C(N)CC(N)C3OC3OC(CO)C(O)C(O)C3N)C2O)C(N)C(O)C1O.O=S(=O)(O)O (centres undefined) [Paromomycin sulfate] 93.7
COc1ccc(CN(CCN(C)C)c2ccccn2)cc1.O=C(O)C=CC(=O)O [Pyrilamine maleate] 99.6
CC(C=CC1=C(C)CCCC1(C)C)=CC=CC(C)=CC(=O)O [13-cis-retinoic acid] 88.5
O=C(C=Cc1ccc(O)c(O)c1)OC1CC(O)(C(=O)O)CC(O)C1O (centres undefined) [Chlorogenic acid] 103
CCCCCCCCCCCCCCCC(=O)O [Hexadecanoic acid] 104
CCCCc1oc2ccccc2c1C(=O)c1cc(I)c(OCCN(CC)CC)c(I)c1.Cl [Amiodarone.HCl] 93.8
N=c1ccn2c(n1)OC1C(O)C(CO)OC12 (centres undefined) [Cyclocytidine] 103
CN1CCN2c3ccccc3Cc3ccccc3C2C1.Cl (centres undefined) [Mianserin hydrochloride] 95.5
O=C(C=Cc1ccc(O)c(O)c1)OC(Cc1ccc(O)c(O)c1)C(=O)O (centres undefined) [Rosmarinic acid] 97.7
Cc1cc(=O)oc2cc(O)ccc12 [4-Methylumbelliferone] 102
CC(=O)C(C)=O [2,3-Butanedione] 85.8
O=C(Nc1ccc(Cl)cc1)Nc1cccc(-c2cccc(N3CCCC3)n2)c1 98.6
C[n+]1ccccc1CC(=O)c1ccc(Br)cc1.[I-] [2-[2-(4-bromophenyl)-2-oxoethyl]-1-methylpyridinium iodide] 96.4
Fc1ccc(-c2nc3n(c2-c2ccncc2)CCS3)cc1 92.3
Fc1ccc(-c2c3cccc(C(F)(F)F)c3nn2Cc2ccc(F)cc2Cl)cc1 92.3
Cc1ccc([N+](=O)[O-])cc1S(=O)(=O)N(C)N=Cc1cnc2ccc(Br)cn12 111
CCC1C(=O)OCC1Cc1cncn1C.Cl (single isomer, unassigned; (+)) [(+)-Pilocarpine hydrochloride] 102
O=NN(CCCl)C(=O)NC1CCCCC1 [Lomustine] 102
NC1CCN(c2c(F)cc3c(=O)c(C(=O)O)cn(C4CC4)c3c2Cl)C1 (centres undefined) [Clinafloxacin] 94.3
CCOC(=O)[C@H](CCc1ccccc1)N[C@@H](C)C(=O)N1CCC[C@H]1C(=O)O.O=C(O)C=CC(=O)O 91
CN(C)CCC(CSc1ccccc1)Nc1ccc(S(=O)(=O)NC(=O)c2ccc(N3CCN(Cc4ccccc4-c4ccc(Cl)cc4)CC3)cc2)cc1[N+](=O)[O-] (centres undefined) 110
CC[N+](C)(C)c1cccc(O)c1.[Cl-] [Edrophonium chloride] 96.1
CC#CC1(O)CCC2C3CCC4=CC(=O)CCC4=C3C(c3ccc(N(C)C)cc3)CC21C (centres undefined) [Mifepristone] 96.8
Clc1ccc(COC(Cn2ccnc2)c2ccc(Cl)cc2Cl)c(Cl)c1 (centres undefined) [Miconazole] 101
Cn1nc2c3c(cccc31)C(=O)c1ccccc1-2 [JNK Inhibitor,                    Negative Control] 90.4
O=c1cc(-c2ccccc2)oc2cc(O)ccc12 [7-Hydroxyflavone] 96.8
CC(=O)Oc1ccccc1C(=O)O [Acetylsalicylic acid] 89.6
CN(C)C(=O)Nc1cccc(-c2ccc(N(C)C)cc2)c1 [3-(4'-(dimethylamino)-[1,1'-biphenyl]-3-yl)-1,1-dimethylurea] 97.6
O=C(O)c1cc(O)ccc1O [Gentisic acid] 98.5
CN(CC=CC#CC(C)(C)C)Cc1cccc2ccccc12.Cl 101
